According to the supplement of paper PMC10849652:
The full data set covers some 8,800 targets. This sample favours those with a hit. About 0.5% of all pairs of compound and target were hits.

Legend:
Experiment in all cases: log2 fold change, soluble protein after heating vs DMSO (PISA); higher = thermal stabilisation; K562 lysate, 10 uM; active = over 0.2 and 3.5 SD of the protein, either way, in both replicates (recomputed)
[1] = compound: C=CC(=O)N1CCC[C@@H](n2nc(-c3ccc(Oc4ccccc4)cc3)c3c(N)ncnc32)C1 [ibrutinib]
Procedure, shortened: (§1)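 To prepare the extract, K562 pellets were dounce-homogenised in PBS pH 7.4 with 1 mM MgCl2, giving crude material at 1 mg/mL protein. This was treated with 10 μM compound for 30 min, then heated in aliquots for 3 min over 48°C-58°C before pooling and addition of NP-40 to 0.5% at 4°C. Centrifugation at 21,000xg for 90 min left soluble protein in the supernatant, which TMTpro 16plex LC-MS/MS quantified with equalised channel sums. Results are log-two fold changes in thermal stability compared with solvent controls, from duplicates.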

[2] = compound: CC(=O)c1cnc2ccc(-c3cc(Cl)c(O)c(Cl)c3)nc2c1N[C@H]1CC[C@H](CN(C)C)CC1
Procedure, shortened: as §1

[3] = compound: CC(C)(C)Cn1c(N)nc2ccc(-c3[nH]c(C(C)(C)C)nc3-c3ccc(F)cc3)nc21 [ralimetinib]
Procedure, shortened: as §1

[4] = compound: CC(C)(O)CC(=O)NCCn1ccc2ncnc(Nc3ccc(Oc4cccc(C(F)(F)F)c4)c(Cl)c3)c21
Procedure, shortened: as §1

[5] = compound: CC(C)C1=C2N=C(C=C(N2N=C1)NCC3=CC=CC=C3)NCCCCCCN
Procedure, shortened: as §1

[6] = compound: CC1=C(C(CC(=O)N1)C2=CC=C(C=C2)C(F)(F)F)C(=O)NC3=C(C=C4C(=C3)C=NN4)F
Procedure, shortened: as §1

[7] = compound: CC1=C(C2=C(C=C1)C(=O)C3=CC=CC=C3N2CCCN)C
Procedure, shortened: as §1

[8] = compound: CC1=C(C=C(C=C1)NC(=O)C2=CC(=CC=C2)C(C)(C)C#N)NC3=CC4=C(C=C3)N=CN(C4=O)C
Procedure, shortened: as §1

[9] = compound: CC1=C(C=C(C=C1)NC(=O)C2=CC(=CC=C2)N(C)C)NC(=O)C3=CC=C(C=C3)O
Procedure, shortened: as §1

[10] = compound: CC1=CC=C(C=C1)SC2=C3C=C(SC3=CN=C2)C(=O)N
Procedure, shortened: as §1

[11] = compound: CCCS(=O)(=O)Nc1ccc(F)c(C(=O)c2c[nH]c3ncc(-c4ccc(Cl)cc4)cc23)c1F [vemurafenib]
Procedure, shortened: as §1

[12] = compound: CCCS(=O)(=O)Nc1ccc(F)c(C(=O)c2c[nH]c3ncc(Cl)cc23)c1F
Procedure, shortened: as §1

[13] = compound: CCN(CCCOc1ccc2c(Nc3cc(CC(=O)Nc4cccc(F)c4)[nH]n3)ncnc2c1)CCOP(=O)(O)O [barasertib]
Procedure, shortened: as §1

[14] = compound: CC[C@@H]1C(=O)N(C)c2cnc(Nc3ccc(C(=O)NC4CCN(C)CC4)cc3OC)nc2N1C1CCCC1
Procedure, shortened: as §1

[15] = compound: CC[C@@H]1C(=O)N(C)c2cnc(Nc3ccc(C(=O)N[C@H]4CC[C@H](N5CCN(CC6CC6)CC5)CC4)cc3OC)nc2N1C(C)C [volasertib]
Procedure, shortened: as §1

[16] = compound: CCn1c(C(=O)N(C2CC2)C2CC2)cc2c3c(ncn3C)c(Nc3cc(C)n(C)n3)nc21
Procedure, shortened: as §1

[17] = compound: CCn1cc(-c2ccnc3[nH]c(-c4cccc(CN(C)C)c4)cc23)c(-c2ccc(NC(=O)N(C)C)cc2)n1
Procedure, shortened: as §1

[18] = compound: CN1CCC(CNc2ccc3ncc(-c4cccc(OC(F)(F)F)c4)n3n2)CC1
Procedure, shortened: as §1

[19] = compound: CN1CCN(CCOc2cc(OC3CCOCC3)c3c(Nc4c(Cl)ccc5c4OCO5)ncnc3c2)CC1 [saracatinib]
Procedure, shortened: as §1

[20] = compound: CN1CCN(c2nc(C3=C(c4c[nH]c5ccccc45)C(=O)NC3=O)c3ccccc3n2)CC1 [sotrastaurin]
Procedure, shortened: as §1

Measured: log2 fold change

METTL2A (UniProt Q96IZ6)
inactive: [1] -0.006 | [2] 0.044 | [3] 0.048 | [4] 0.068 | [5] 0.018 | [6] 0.021 | [7] 0.038 | [8] -0.029 | [9] -0.025 | [10] 0.002 | [11] 0.073 | [12] 0.058 | [13] 0.023 | [14] -0.046 | [15] -0.015 | [16] -0.011 | [17] 0.06 | [18] -0.113 | [19] -0.004 | [20] 0.011

MICU1 isoform 3 (UniProt Q9BPX6)
inactive: [1] -0.011 | [2] -0.021 | [3] 0.023 | [4] 0.001 | [5] -0.02 | [6] 0 | [7] 0.013 | [8] -0.028 | [9] 0.038 | [10] 0.019 | [11] -0.055 | [12] -0.004 | [13] 0.094 | [14] 0.002 | [15] -0.005 | [16] 0.091 | [19] 0.006 | [20] 0.044
active: [17] 0.234 | [18] -0.422

KNOP1 (UniProt Q1ED39)
inactive: [1] -0.079 | [2] -0.096 | [3] -0.096 | [4] -0.133 | [5] -0.031 | [6] 0.052 | [7] -0.114 | [8] 0.155 | [9] -0.033 | [10] -0.118 | [11] -0.285 | [12] 0.026 | [13] -0.014 | [14] 0.315 | [15] 0.056 | [16] -0.161 | [17] 0.016 | [18] 0.012 | [19] -0.029 | [20] -0.063

LTN1 isoform 3 (UniProt O94822)
inactive: [1] -0.036 | [2] 0.018 | [3] 0.016 | [4] -0.066 | [5] 0.079 | [6] 0.001 | [7] -0.009 | [8] -0.018 | [9] 0.075 | [10] 0.019 | [11] 0.005 | [12] 0.022 | [13] 0.034 | [14] -0.06 | [15] -0.041 | [16] -0.004 | [17] 0.035 | [18] -0.106 | [19] 0.04 | [20] 0.03

LSG1 (UniProt Q9H089)
inactive: [1] -0.083 | [2] -0.033 | [3] 0.026 | [4] 0.052 | [5] 0.032 | [6] 0.004 | [7] -0.187 | [8] 0.012 | [9] 0.013 | [10] 0.031 | [11] -0.056 | [12] 0.046 | [13] 0.037 | [14] -0.084 | [15] -0.065 | [16] -0.01 | [17] -0.124 | [18] 0.064 | [19] 0.043 | [20] 0.024

LRWD1 (UniProt Q9UFC0)
inactive: [1] 0.082 | [2] -0.009 | [3] 0.004 | [4] 0 | [5] 0.035 | [6] 0.015 | [7] -0.004 | [8] 0 | [9] 0.032 | [10] 0.04 | [11] 0.009 | [12] -0.013 | [13] -0.021 | [14] -0.016 | [15] -0.017 | [16] 0.023 | [17] -0.003 | [18] 0.036 | [19] 0.025 | [20] 0.03

LIG4 (UniProt P49917)
Chain of UniProt P49917 (P49917 whole entry, looked up): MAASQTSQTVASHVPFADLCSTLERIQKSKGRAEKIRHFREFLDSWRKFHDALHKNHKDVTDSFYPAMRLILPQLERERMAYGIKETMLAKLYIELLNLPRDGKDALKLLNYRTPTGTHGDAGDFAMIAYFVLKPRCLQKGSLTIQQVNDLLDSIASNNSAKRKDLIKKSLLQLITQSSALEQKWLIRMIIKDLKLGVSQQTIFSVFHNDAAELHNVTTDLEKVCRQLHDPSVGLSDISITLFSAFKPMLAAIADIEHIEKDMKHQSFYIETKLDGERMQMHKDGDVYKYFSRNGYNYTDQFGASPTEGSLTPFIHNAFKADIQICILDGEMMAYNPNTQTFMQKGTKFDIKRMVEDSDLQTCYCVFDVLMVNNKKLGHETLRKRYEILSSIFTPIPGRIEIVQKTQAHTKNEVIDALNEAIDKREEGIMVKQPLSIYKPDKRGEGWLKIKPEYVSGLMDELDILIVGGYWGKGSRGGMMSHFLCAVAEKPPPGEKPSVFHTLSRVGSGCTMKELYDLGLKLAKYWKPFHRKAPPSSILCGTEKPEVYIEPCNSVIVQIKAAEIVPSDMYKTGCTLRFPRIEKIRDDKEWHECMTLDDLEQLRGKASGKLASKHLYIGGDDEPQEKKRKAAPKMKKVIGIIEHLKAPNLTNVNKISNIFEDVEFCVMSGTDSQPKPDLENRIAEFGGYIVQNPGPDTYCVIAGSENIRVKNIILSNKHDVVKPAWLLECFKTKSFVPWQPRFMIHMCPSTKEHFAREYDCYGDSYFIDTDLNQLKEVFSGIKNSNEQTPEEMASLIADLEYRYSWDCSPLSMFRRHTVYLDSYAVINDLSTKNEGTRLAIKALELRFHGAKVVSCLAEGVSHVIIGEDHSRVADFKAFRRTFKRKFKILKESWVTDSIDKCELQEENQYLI
inactive: [1] 0.056 | [2] 0.174 | [3] -0.001 | [4] -0.023 | [5] 0.013 | [6] -0.016 | [7] -0.021 | [8] 0.004 | [9] 0.015 | [10] 0.109 | [11] 0.041 | [12] -0.034 | [13] -0.04 | [14] -0.087 | [15] -0.182 | [16] -0.027 | [17] -0.105 | [18] 0.018 | [19] 0.027 | [20] 0.048

MAPK14 (UniProt Q16539)
Chain of UniProt Q16539 (Q16539 whole entry, looked up): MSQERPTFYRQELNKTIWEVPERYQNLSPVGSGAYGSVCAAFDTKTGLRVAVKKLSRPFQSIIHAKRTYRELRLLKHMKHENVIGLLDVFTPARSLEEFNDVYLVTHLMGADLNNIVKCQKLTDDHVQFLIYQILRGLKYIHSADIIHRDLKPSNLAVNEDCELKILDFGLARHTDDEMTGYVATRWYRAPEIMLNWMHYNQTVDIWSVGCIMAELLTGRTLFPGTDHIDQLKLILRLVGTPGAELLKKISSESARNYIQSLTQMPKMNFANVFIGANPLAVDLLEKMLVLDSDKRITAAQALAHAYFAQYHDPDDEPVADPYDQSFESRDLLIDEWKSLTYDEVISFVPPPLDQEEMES
inactive: [1] 0.042 | [2] 0.238 | [4] -0.008 | [5] -0.06 | [6] -0.14 | [7] -0.026 | [9] 0.455 | [10] -0.007 | [11] 0.175 | [12] 0.081 | [13] 0.021 | [14] -0.192 | [15] -0.056 | [16] -0.052 | [17] -0.035 | [18] 0.093 | [19] 0.226 | [20] -0.058
active: [3] 1.16 | [8] 0.88

MAP2K3 isoform 3 (UniProt P46734)
inactive: [1] -0.041 | [2] 0.095 | [3] 0.012 | [4] -0.008 | [5] -0.15 | [6] 0.019 | [7] -0.095 | [8] 0.021 | [9] 0.123 | [10] 0.114 | [11] 0.065 | [12] -0.042 | [13] 0.032 | [14] -0.125 | [15] 0.07 | [16] -0.063 | [17] 0.191 | [18] 0.04 | [19] 0.113 | [20] -0.008

KNL1 (UniProt Q8NG31)
Chain of UniProt Q8NG31 (Q8NG31 whole entry, looked up): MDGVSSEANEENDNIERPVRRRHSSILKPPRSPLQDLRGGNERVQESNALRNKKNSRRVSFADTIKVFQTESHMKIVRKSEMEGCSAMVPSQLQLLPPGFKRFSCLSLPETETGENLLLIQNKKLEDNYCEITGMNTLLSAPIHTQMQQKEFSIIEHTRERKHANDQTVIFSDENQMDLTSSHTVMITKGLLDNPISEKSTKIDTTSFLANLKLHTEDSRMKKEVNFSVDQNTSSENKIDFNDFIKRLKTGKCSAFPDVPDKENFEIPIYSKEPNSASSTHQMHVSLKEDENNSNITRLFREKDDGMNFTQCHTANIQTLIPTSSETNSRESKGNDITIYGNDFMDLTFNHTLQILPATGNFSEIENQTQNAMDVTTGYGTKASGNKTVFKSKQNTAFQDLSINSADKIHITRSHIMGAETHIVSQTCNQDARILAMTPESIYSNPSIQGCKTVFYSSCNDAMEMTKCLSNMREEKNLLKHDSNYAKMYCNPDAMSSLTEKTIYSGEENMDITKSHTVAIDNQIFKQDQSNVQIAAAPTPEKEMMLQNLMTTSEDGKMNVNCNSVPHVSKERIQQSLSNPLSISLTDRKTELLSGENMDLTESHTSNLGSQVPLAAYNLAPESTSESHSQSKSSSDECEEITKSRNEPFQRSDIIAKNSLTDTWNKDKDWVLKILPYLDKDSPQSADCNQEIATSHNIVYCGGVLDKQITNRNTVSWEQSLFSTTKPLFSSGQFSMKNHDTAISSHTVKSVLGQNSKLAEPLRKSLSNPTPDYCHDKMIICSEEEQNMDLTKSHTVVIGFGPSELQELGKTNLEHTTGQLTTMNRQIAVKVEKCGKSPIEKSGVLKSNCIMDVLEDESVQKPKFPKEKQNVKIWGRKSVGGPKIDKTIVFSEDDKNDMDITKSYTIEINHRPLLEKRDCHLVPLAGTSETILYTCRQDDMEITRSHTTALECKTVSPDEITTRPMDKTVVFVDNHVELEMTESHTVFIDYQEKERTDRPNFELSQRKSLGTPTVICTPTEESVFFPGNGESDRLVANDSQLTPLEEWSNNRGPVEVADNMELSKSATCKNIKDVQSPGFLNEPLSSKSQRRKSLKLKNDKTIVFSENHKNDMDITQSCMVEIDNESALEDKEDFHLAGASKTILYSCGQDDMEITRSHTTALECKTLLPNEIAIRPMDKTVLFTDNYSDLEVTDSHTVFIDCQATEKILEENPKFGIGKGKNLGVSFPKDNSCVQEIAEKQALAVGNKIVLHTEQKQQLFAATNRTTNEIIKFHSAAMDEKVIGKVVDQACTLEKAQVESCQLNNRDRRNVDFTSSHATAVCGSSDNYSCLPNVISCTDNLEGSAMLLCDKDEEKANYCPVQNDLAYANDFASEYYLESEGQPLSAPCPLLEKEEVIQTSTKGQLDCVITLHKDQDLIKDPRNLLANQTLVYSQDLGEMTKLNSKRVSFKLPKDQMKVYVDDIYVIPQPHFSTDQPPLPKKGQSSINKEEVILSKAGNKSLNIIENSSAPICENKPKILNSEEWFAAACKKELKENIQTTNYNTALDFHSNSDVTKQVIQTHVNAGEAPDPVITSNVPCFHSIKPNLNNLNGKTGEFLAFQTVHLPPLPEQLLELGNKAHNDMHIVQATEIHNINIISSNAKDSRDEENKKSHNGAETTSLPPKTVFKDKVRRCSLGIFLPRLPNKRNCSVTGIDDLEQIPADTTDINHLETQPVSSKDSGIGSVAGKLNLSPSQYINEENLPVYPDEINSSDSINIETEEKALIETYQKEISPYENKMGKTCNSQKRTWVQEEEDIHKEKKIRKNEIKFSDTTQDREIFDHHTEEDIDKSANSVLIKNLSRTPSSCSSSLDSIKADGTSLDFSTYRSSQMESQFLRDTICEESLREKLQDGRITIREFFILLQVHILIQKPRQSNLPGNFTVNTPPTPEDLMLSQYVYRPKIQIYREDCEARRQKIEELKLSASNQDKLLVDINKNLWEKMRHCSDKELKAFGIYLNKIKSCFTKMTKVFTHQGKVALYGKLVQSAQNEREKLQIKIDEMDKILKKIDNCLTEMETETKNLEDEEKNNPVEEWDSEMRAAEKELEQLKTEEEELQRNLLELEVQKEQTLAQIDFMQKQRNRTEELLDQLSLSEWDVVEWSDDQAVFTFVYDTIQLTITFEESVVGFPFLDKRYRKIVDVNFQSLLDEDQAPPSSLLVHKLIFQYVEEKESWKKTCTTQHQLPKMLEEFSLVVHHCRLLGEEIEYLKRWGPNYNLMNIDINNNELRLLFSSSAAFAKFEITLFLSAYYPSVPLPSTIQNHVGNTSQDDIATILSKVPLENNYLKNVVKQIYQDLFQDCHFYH
inactive: [1] 0.009 | [2] -0.014 | [3] 0.012 | [4] -0.032 | [5] 0.013 | [6] 0.012 | [7] -0.022 | [8] 0 | [9] 0.004 | [10] 0.012 | [11] -0.031 | [12] 0.064 | [13] 0.011 | [14] -0.015 | [15] -0.044 | [16] -0.012 | [17] 0.015 | [18] 0 | [19] 0.006 | [20] 0.025

MAP1S (UniProt Q66K74)
inactive: [1] -0.008 | [2] -0.026 | [3] 0.004 | [4] -0.041 | [5] -0.005 | [6] 0.011 | [7] -0.021 | [8] 0 | [9] 0.025 | [10] 0.006 | [11] -0.004 | [12] 0.041 | [13] 0.002 | [14] -0.035 | [15] -0.024 | [16] -0.01 | [17] -0.056 | [18] -0.022 | [19] 0.038 | [20] 0.037

MORC3 (UniProt Q14149)
inactive: [1] 0.004 | [2] -0.023 | [3] 0.021 | [4] 0.013 | [5] -0.007 | [6] 0.007 | [7] -0.032 | [8] -0.021 | [9] 0.021 | [10] -0.027 | [11] 0.025 | [12] 0.01 | [13] 0.019 | [14] -0.03 | [15] -0.077 | [16] 0.007 | [17] -0.007 | [18] -0.055 | [19] 0.004 | [20] 0.006

LUZP1 (UniProt Q86V48)
Chain of UniProt Q86V48 (Q86V48 whole entry, looked up): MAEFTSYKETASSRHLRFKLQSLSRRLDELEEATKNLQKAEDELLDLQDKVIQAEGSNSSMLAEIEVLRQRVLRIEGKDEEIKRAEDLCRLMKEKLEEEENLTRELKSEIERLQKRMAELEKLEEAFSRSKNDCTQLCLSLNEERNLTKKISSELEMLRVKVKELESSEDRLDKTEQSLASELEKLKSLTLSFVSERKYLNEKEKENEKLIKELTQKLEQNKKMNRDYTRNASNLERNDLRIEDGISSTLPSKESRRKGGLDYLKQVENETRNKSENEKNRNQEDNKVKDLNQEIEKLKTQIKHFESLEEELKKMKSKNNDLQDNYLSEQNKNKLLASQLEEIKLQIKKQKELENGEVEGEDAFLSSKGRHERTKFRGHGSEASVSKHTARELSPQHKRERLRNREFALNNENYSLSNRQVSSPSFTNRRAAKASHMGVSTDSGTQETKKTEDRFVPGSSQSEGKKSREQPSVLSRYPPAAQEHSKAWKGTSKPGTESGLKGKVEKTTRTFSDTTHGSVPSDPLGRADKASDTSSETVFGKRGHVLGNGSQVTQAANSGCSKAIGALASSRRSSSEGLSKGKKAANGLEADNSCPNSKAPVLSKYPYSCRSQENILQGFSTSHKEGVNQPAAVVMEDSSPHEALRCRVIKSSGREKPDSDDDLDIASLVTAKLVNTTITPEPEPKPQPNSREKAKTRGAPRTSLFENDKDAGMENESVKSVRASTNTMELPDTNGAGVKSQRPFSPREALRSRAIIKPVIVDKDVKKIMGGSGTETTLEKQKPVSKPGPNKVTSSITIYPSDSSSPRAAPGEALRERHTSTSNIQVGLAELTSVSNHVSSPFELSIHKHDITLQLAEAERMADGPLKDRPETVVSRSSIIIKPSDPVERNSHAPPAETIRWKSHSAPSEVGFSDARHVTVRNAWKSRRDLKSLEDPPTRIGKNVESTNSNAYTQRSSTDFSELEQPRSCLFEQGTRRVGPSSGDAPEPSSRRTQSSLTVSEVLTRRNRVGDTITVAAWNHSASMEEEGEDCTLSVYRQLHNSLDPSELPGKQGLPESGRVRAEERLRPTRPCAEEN
inactive: [1] 0.002 | [2] -0.002 | [3] 0.003 | [4] -0.012 | [5] 0.016 | [6] -0.006 | [7] 0.012 | [8] 0.011 | [9] -0.002 | [10] 0.017 | [11] 0.037 | [12] 0.003 | [13] 0.013 | [14] 0.086 | [15] -0.015 | [16] 0.012 | [17] 0.108 | [18] 0.014 | [19] -0.024 | [20] -0.01

KRR1 (UniProt Q13601)
inactive: [1] 0.037 | [2] 0.009 | [3] 0.035 | [4] 0.042 | [5] -0.04 | [6] 0.041 | [7] -0.032 | [8] 0.144 | [9] 0.093 | [10] -0.027 | [11] 0.057 | [12] 0.01 | [13] 0.026 | [14] 0.065 | [15] -0.015 | [16] 0.023 | [17] -0.006 | [18] -0.026 | [19] 0.003 | [20] -0.021

KPNA2 (UniProt P52292)
inactive: [1] -0.044 | [2] -0.011 | [3] -0.001 | [4] -0.023 | [5] 0.009 | [6] -0.01 | [7] -0.027 | [8] -0.032 | [9] 0.051 | [10] 0.041 | [11] 0.001 | [12] 0 | [13] 0.05 | [14] -0.037 | [15] -0.051 | [16] 0.004 | [17] -0.033 | [18] -0.041 | [19] 0.005 | [20] 0.038

MAPK8 isoform 3 (UniProt P45983)
Chain of UniProt P45983 (P45983 whole entry, looked up): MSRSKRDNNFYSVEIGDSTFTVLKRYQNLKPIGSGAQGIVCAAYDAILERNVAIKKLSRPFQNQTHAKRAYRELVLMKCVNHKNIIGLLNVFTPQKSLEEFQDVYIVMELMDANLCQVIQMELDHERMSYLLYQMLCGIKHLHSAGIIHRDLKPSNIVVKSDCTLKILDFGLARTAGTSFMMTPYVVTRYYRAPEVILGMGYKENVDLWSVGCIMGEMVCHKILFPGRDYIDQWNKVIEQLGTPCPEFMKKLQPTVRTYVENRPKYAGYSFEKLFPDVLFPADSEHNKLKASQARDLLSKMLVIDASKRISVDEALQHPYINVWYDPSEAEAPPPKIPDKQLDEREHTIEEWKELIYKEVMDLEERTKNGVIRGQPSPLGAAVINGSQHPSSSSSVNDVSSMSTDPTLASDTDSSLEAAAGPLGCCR
inactive: [1] 0.038 | [3] 0.294 | [4] 0.025 | [5] 0.035 | [6] -0.057 | [7] -0.017 | [8] 0.013 | [9] 0.047 | [10] -0.012 | [11] 0.06 | [12] 0.022 | [13] 0.007 | [14] -0.123 | [15] -0.02 | [16] -0.005 | [17] 0.013 | [18] 0.055 | [19] 0.027 | [20] 0.01
active: [2] 0.445
